# In the library only some 4.6% were active in any assay of this set; here they are far more common.
# USP10 inh = inhibitors of human USP10 deubiquitinase; Ubiquitin carboxyl-terminal hydrolase 10 (Homo sapiens), Q14694; purified USP10, Ub-rhodamine fluorescence, 60 min; inhibition, % at 20 µM; actives 1.1% (n = 47,000); AID 1645856, 2021
# UCHL1 block = inhibitors of human UCHL1 deubiquitinase | Ubiquitin carboxyl-terminal hydrolase isozyme L1 (Homo sapiens), P09936 | purified UCHL1, Ub-rhodamine cleavage fluorescence | inhibition, % at 20 µM | actives 0.2% (n = 47,000)
# USP8 block = inhibitors of human USP8 deubiquitinase; Ubiquitin carboxyl-terminal hydrolase 8 (Homo sapiens), P40818; purified USP8, Ub-rhodamine cleavage fluorescence, 30 min; inhibition, % at 20 µM; actives 4.2% (n = 47,000)
# USP7 block = inhibitors of human USP7 deubiquitinase; inhibition, % at 20 µM; purified USP7, Ub-rhodamine cleavage fluorescence; actives 0.3% (n = 47,000); AID 1645854, 2021
# Numbers without * were called inactive. No stated cut-off is given here; in the data, active means inhibition above about 30%; inactive means the rest.
SMILES,USP10 inh,UCHL1 block,USP8 block,USP7 block
CCNS(=O)(=O)c1cc(-c2nc(C)c(C(=O)N3CCCCC3)s2)n(C)c1,-0.2,-0.8,2.4,-1.7
CCc1c(C)nc2c(-c3ccccc3)c(Cc3ccccc3)[nH]n2c1=O,16.3,-7.9,61.6*,7.2
COc1ccc(-c2nc(-c3cc4cc(OC)ccc4[nH]c3=O)no2)cc1,-1.9,-0.5,34.6*,-47.7
CN1CCc2c(C#N)c(NCc3ccncc3)n3cnnc3c2C1,-1.6,-37.4,-48.8,-38.0
Cc1ccc(-c2nc3c(c(SCC(=O)NCc4ccco4)n2)COC(C)(C)C3)cc1,1.4,5.1,22.8,8.5
CC(=O)Nc1ccc(N2C(=O)c3cc(-c4ccco4)nn3CC2(C)C(=O)NCc2ccc(F)cc2)cc1 (stereo not drawn),-11.2,-4.8,39.3*,-11.9
CCn1nc(C(C)C)cc1C(=O)N1CCOC(c2nccnc2N)C1 (stereo not drawn),-4.5,-3.6,-32.0,-3.0
CCC1(C)Cc2c(sc3nc(SC)nc(SCC(=O)Nc4ccccc4)c23)CO1 (stereo not drawn),-2.0,-1.3,-5.6,-1.2
COc1ccc(/C=C/c2cnc3ccccc3n2)cc1OC,-8.4,-12.0,-43.6,-10.4
Nc1ccc2oc(-c3cccc(-c4nc5cc(N)ccc5o4)n3)nc2c1,37.3*,22.9,72.7*,29.6
O=C(NC(Cc1ccccc1)c1nc2ccccc2[nH]1)C1CCC1 (stereo not drawn),-0.7,0.8,63.2*,1.5
CN(Cc1cc(=O)n2ccsc2n1)c1ccccc1,-1.9,-2.8,34.7*,-9.4
O=C(NC(Cc1ccccc1)c1nc2ccccc2[nH]1)c1nc(Cl)ccc1Cl (stereo not drawn),-3.1,-3.1,-6.3,4.5
CC(=O)c1ccc(NC(=O)c2ccc(N3CCCCS3(=O)=O)cc2Cl)cc1,9.9,8.8,31.0*,14.1
CCCCCCCCCC(CCCCCCCCCC(=O)O)O[C@H]1O[C@@H](COC(C)=O)[C@H](O)[C@@H](O)[C@H]1OC(=O)CC(=O)O (stereo partly drawn),68.0*,3.0,11.2,0.0
O=S1(=O)CCC(S(=O)(=O)Nc2ccc(OCc3ccc(Cl)cc3)cc2)C1 (stereo not drawn),0.0,0.6,56.7*,-3.2
CCOC(=O)C1C(c2ccccc2)C2(C(=O)c3ccccc3C2=O)C2C=Cc3ccccc3N12 (stereo not drawn),-11.0,-162.6,-154.9,-157.5
COc1cccc2cc(-c3nnc(SCC(=O)c4ccc(F)cc4)n3C)oc12,18.0,5.5,39.4*,3.3
O=C1CC2C3CCC(=O)c4c(O)ccc(c43)C2(O)c2cccc(O)c21 (stereo not drawn),10.4,16.9,34.6*,-26.3
O=C(Cc1noc(-c2ccccc2)n1)Nc1ccccc1,-8.3,-7.2,12.9,-7.5
COc1ccccc1CNc1nc(-c2nnc(-c3ccccc3)o2)nc2ccccc12,7.1,11.0,36.5*,12.8
CCOc1ccc2[nH]c3c(=O)n(CCC4=CCCCC4)cnc3c2c1,8.9,2.8,47.5*,9.7
O=C(CCn1c(=S)oc2ccccc21)Nc1ccc(O)c(-c2nc3ccccc3o2)c1,-1.0,-0.5,33.3*,-0.1
Cc1noc(-c2cccn(Cc3noc(-c4ccccc4C)n3)c2=O)n1,-4.4,-2.2,-9.8,-0.3
O=C(N[C@@H]1C[C@@H](Oc2cccc(F)c2)[C@H](O)[C@H]1N1CCC(O)CC1)C1CCOCC1,0.1,-2.5,-15.0,-0.1
SMILES,USP10 inh,UCHL1 block,USP8 block,USP7 block
COc1cccc(CNc2nc3c(S(=O)(=O)c4ccc(F)cc4)nnn3c3ccccc23)c1,0.6,-3.2,9.1,5.5
Cc1cccc(C(C)C)c1NC(=O)Cn1c(COc2ccccc2)nc2ccccc21,7.8,-1.3,28.1,3.0
N#Cc1ccc(OCc2noc(-c3ccc(F)cc3)n2)cc1,1.4,0.0,38.4*,5.3
Cc1cc(O)c2c3c(c(O)cc2c1)C(=O)c1c(O)cccc1C3=O,7.4,67.2*,-14.4,59.9*
FC(F)(F)c1cc(C(F)(F)F)c2sc(Nc3ccccc3)nc2n1,3.8,5.2,92.3*,9.5
Cc1ccc(C)c2nc3c(cc12)CN(Cc1nnnn1Cc1ccccc1)CCO3,-0.9,3.1,12.3,-4.5
Cc1ccc(NCc2cc3c(-c4cccc(F)c4)nn(-c4ccccc4)c3[nH]c2=O)cc1C,36.1*,18.1,36.8*,51.3*
O=C(CN1Cc2ccccc2C1=O)N1CCN(c2ccc([N+](=O)[O-])cc2)CC1,-0.4,0.0,-50.2,2.1
N#Cc1ccc(-c2ccc(OCC(=O)Nc3ccc4c(c3)OCO4)cc2)cc1,6.9,0.2,43.3*,0.0
CCCCN(C(=O)c1nc2nccc(C)n2n1)c1ccccc1,0.1,-3.4,2.8,-1.4
Cc1nc(N2CCCCC2)ncc1C(=O)Nc1ccccc1F,-0.5,0.2,7.6,-3.0
COc1ccc(CNC(=O)Cn2c(=O)[nH]c3c(-c4ccccc4F)c[nH]c3c2=O)cc1,22.4,1.0,86.5*,18.4
O=C(Cn1c(=O)n(Cc2ccc(F)cc2)c(=O)c2ncccc21)N1CCCc2ccccc21,-5.3,-1.1,1.3,-134.4
O=C(Nc1ccc(OC(F)(F)F)cc1)NC1Cc2ccccc2C1,5.5,0.1,42.4*,2.0
O=C(Nc1cccc(-c2nc3cnccc3o2)c1)c1ccc(Br)o1,0.8,0.5,66.4*,20.3
COc1ccc(Cn2c(CO)cnc2SCC(=O)Nc2cccc(C)c2)cc1,1.5,-0.4,-0.2,-11.2
O=C(Cn1c(=O)n(Cc2ccc3c(c2)OCO3)c(=O)c2ccccc21)c1ccccc1,-0.3,2.2,36.1*,3.9
Cc1noc2nc(C)n(CC(=O)NCCC3=CCCCC3)c(=O)c12,0.3,0.2,-1.1,-15.8
CN1[C@@H](CCC(=O)N2CCN(c3ccccn3)CC2)CNC(=O)[C@@H]2[C@H]1CCN2Cc1ccc(CO)o1,-1.5,-1.8,-11.3,0.1
Cc1ccc(S(=O)(=O)Nc2cccc(N3CCCS3(=O)=O)c2)c(C)c1,-3.1,-0.1,4.2,1.4
Cc1nc(-c2ccccn2)sc1C(=O)N1CCC[C@]2(C)NC(=O)CCC[C@H]12,1.1,-1.6,-7.4,1.8
CC(=O)c1cccc(NC(=O)c2ccc(N3CCCCC3)nn2)c1,0.2,0.5,-13.7,1.0
COc1ccccc1NS(=O)(=O)c1cccc(NC(=O)CCOc2ccccc2)c1,6.2,5.4,2.7,-2.2
O=C(NCc1ccccc1Cl)C1CCn2c(nc3ccccc32)C1 (stereo not drawn),-3.1,-2.1,-1.1,-3.9
CC(NC(=O)CCN1C(=O)c2cccnc2Sc2ccccc21)c1ccccc1 (stereo not drawn),-4.4,-3.4,-9.0,-0.8
Cc1ccc2c(c1)c(=O)c(C(=O)c1ccccc1)cn2CC(=O)Nc1ccccc1,27.4,8.9,88.8*,29.9
Cc1ccc2[nH]c3c(=O)n(CCc4ccccc4)cnc3c2c1,12.3,1.4,31.6*,6.3

# Screens as filed in PubChem.
